Bioassay records as filed in PubChem BioAssay.
The list is not random: actives were taken first. Their share in the collection is about 3.5%.
FBW7 act = FBW7 E3 ligase activators, primary screen, biochemical, AlphaScreen, human; F-box/WD repeat-containing protein 7 (Homo sapiens), Q969H0; AlphaScreen FBW7–phospho-cyclin E peptide binding, activator screen; normalized activity (activation), % at 26.1 µM; 650,000 tested, 0.13% active; AID 1259310, 2017; in the data active means normalized activity above about 1.9%;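 further: purified mutant Fbw7 with reduced substrate affinity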
TEAD-YAP inh = TEAD-YAP interaction inhibition, primary screen, TEAD-YAP interaction inhibitor project, luminescence, HEK-TIYL cells. 640,000 tested, 1.4% active. TEAD-Gal4/YAP UAS-luciferase luminescence. inhibition, % at 9.12 µM; in the data active means inhibition above about 32%;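 further: 0% = median of test compound wells and 100% = reference inhibitor wells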
GPR151 ag = activators of human GPR151, primary screen, cell-based, PathHunter beta-arrestin, luminescence. G-protein coupled receptor 151 (Homo sapiens), Q8TDV0. PathHunter beta-arrestin GPR151 cells. activation, % at 11.2 µM. 650,000 tested, 1% active. AID 1508602, 2020; in the data active means activation above about 4.9%;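 further: 0% = median of compound wells and 100% = cells with positive control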
MITF inh = MITF inhibitors, primary screen, biochemical, AlphaScreen, human; inhibition, % at 2.6 µM; 650,000 tested, 0.91% active; AlphaScreen MITF homodimerization, bead proximity signal; Microphthalmia-associated transcription factor (Homo sapiens), O75030; AID 1259374, 2018; in the data active means inhibition above about 50%;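 further: 0% = vehicle wells with protein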
GPR151 conf act = GPR151 activators, triplicate retest, confirmation, cell-based, PathHunter beta-arrestin, luminescence. shares compounds with GPR151 ag. GPR151 PathHunter beta-arrestin cells, 90 min; % of EA-reagent control over plate median. activation, % at 11.2 µM. 6,700 tested, under 10 active. AID 1508609, 2020;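 active means mean percent activation across replicates above the confirmation screen cutoff of 4.91%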
GPR119 ag = GPR119 activators in beta-arrestin cells, counter-screen for GPR151 activator project, cell-based, PathHunter beta-arrestin, luminescence, triplicate | 90 min; 0 = compound-well median, 100 = enzyme-acceptor control | shares compounds with GPR151 ag | activation, % at 11.2 µM | 6,700 tested, 0.3% active;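 active means mean percent activation in the counterscreen above 29.09%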;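 further: counterscreen on off-target GPR119 to flag nonselective hits from the GPR151 activator screen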
Target sequence (Q8TDV5 whole entry, looked up): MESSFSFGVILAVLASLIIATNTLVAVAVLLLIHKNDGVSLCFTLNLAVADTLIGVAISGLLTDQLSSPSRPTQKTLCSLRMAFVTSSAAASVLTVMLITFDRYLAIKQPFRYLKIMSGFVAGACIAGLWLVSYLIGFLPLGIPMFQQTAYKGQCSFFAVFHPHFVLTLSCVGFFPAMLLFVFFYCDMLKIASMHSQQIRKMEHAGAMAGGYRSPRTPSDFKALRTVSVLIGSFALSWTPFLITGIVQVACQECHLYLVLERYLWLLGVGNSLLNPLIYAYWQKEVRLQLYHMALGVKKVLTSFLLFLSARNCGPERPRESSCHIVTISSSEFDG
* marks the source's active call; other numbers are inactive results; x = not tested or not shown; ! = repeats disagree.

SMILES | FBW7 act | TEAD-YAP inh | GPR151 ag | MITF inh | GPR151 conf act | GPR119 ag
C=CCOc1ccccc1CN1CCc2nnc(CNC(=O)C3CCC(=O)N3)n2CC1 (stereo not drawn) | 0 | -7 | 5.6* | 7 | 1 | 11
Cc1ccc2cc(C#N)c(SCC(=O)Nc3c(C)[nH]c(=O)[nH]c3=O)nc2c1C | 0 | 1 | 0 | 16 | x | x
O=C(CN1CCCCC1)Nc1cc(C(F)(F)F)ccc1Cl | 0 | 4 | 7.0* | 1 | 0 | 2
O=C(CSc1nncc(=O)[nH]1)Nc1nc2ccccc2s1 | 0 | 3 | 0 | -10 | x | x
Cc1cc(NC(=O)Cc2ccc(F)cc2)ccc1N1CCCC1=O | 0 | 1 | 5.0* | 17 | 0 | 0
COc1ccccc1OCCn1cc(/C=C(\C#N)C(=O)NC2CC2)c2ccccc21 | 0 | 13 | 5.6* | 5 | 0 | -7
c1ccc(C(OCCN2CCOCC2)(c2ccccc2)c2ccccc2)cc1 | 0 | 12 | -1 | 4 | x | x
O=C(COC(=O)c1ccccc1O)c1ccc(Br)cc1 | 0 | -22 | -2 | 18 | x | x
COCCOC(=O)c1c(C)oc2ccc(OCC#N)cc12 | 0 | -11 | 11* | 4 | -1 | -7
Cc1cc2nnc(SCC(=O)N3CCC(C)CC3)n2c(N)n1 | 0 | -7 | 4.9* | 3 | 1 | -1
O=C1CCCN1CCn1cnc2c(NC3CC3)nc(Nc3ccncc3)nc21 | 0 | 1 | 12* | 0 | 0 | -3
O=C(Nn1cnnc1)c1cc(-c2cccc(Cl)c2)nc2ccccc12 | 0 | 17 | 2 | 8 | x | x
COc1ccc2[nH]c3ccc([N+](=O)[O-])cc3c(=O)c2c1 | 0 | 12 | 5.7* | -7 | 0 | -5
COc1ccc(Cn2c(O)c(C=Nc3ccc(OC)cc3OC)c3ccccc3c2=O)cc1 | 0 | 4 | 7.0* | -8 | 2 | -5
CCOc1ccc2nc(SCC(=O)Nc3ccc4c(c3)OCCO4)c(C#N)cc2c1 | 0 | 5 | 6.4* | 5 | 0 | -10
CCCCCCCNC(=O)COc1ccc2c(c1)C(=O)CC(C)(C)O2 | 0 | 3 | 1 | -12 | x | x
CCOc1ccccc1N1CCN(S(=O)(=O)c2ccccc2[N+](=O)[O-])CC1 | 0 | 0 | 5.7* | -4 | -1 | -5
O=c1c(-c2ccccc2)[n+]([O-])c2ccccc2n1OCc1ccccc1[N+](=O)[O-] | 0 | 8 | 6.0* | 12 | 2 | 6
COc1ccc(CC(=O)Nc2ccc(C)c(C)c2)cc1OC | 0 | 8 | 1 | 2 | x | x
COCCCN1C(=O)c2ccccc2CC1(C)C(=O)NC1CCCCCCC1 (stereo not drawn) | 0 | 2 | 2 | 2 | x | x
CC(=O)c1sc(-c2ccccc2)nc1C1CC1 | 0 | -32 | -2 | 10 | x | x
CS(=O)(=O)N(CC(=O)Nc1cccc(F)c1)c1ccccc1Cl | 0 | -6 | 5.0* | 0 | 0 | 2
O=C(Oc1ccccc1[N+](=O)[O-])c1ccc(F)cc1 | 0 | 6 | 5.9* | 9 | 1 | -12
c1ccc(Nc2ccnc(N3CCc4ccccc4C3)n2)cc1 | 0 | -47 | -1 | -1 | x | x
CC(C)=NNC(=O)c1ccc(Cl)cc1 | 0 | -34 | 12* | 7 | 0 | 2
SMILES | FBW7 act | TEAD-YAP inh | GPR151 ag | MITF inh | GPR151 conf act | GPR119 ag
Cc1cc(=O)n2nc(N3CCCC3C(=O)NCCCN3CCCCC3)sc2n1 (stereo not drawn) | 0 | -2 | 5.0* | 5 | 1 | -13
CCCCNc1c(N2CCCC(C(=O)OCC)C2)c(=O)c1=O (stereo not drawn) | 0 | -1 | 5.1* | 1 | 3 | 6
COc1ccc(CC(=O)Nc2nc3c(s2)C(=O)CC(C)(C)C3)cc1 | 0 | 1 | 0 | -5 | x | x
CCN(CC)Cc1cccc2c1COC2 | 0 | 1 | 1 | 8 | x | x
CCCOCCOC(=O)C1=C(C)NC2=C(C(=O)CCC2)C1c1ccc(F)c(F)c1 (stereo not drawn) | 1 | 17 | 0 | -3 | x | x
CC(=O)c1oc2ccccc2c1NC(=O)CN1CCCCC1 | 0 | -5 | 5.6* | 6 | 1 | -9
CCNc1nc(NCC)n2c(SCC(=O)OCC)nnc2n1 | 0 | 11 | 26* | -1 | 2 | 11
COc1ccc(CCC(=O)Nc2nc3c(s2)C(=O)CC(C)(C)C3)cc1 | 0 | 14 | 6.5* | -7 | 0 | -7
Cc1cc(C)n2nc(SCC(=O)Nc3c(C)nn(-c4ccccc4)c3C)nc2n1 | 0 | -9 | 5.4* | -3 | 2 | 2
CCc1ccccc1NC(=O)CC1Sc2ccc(C(F)(F)F)cc2NC1=O (stereo not drawn) | 0 | 6 | 1 | 12 | x | x
CSc1ccc(NC(=O)Nc2c(C)n(-c3ccccc3)c(=O)n2C)cc1 | 0 | 8 | 6.5* | 7 | 0 | 14
Cc1ccc(CSc2nnc(NC(=O)Cn3cnc4ccccc4c3=O)s2)cc1 | 0 | -12 | 5.0* | 2 | 0 | 1
COc1ccc(/C=N/NC(=O)CCC(=O)Nc2ccc(Cl)cc2C)cc1 | 0 | 3 | 5.3* | 12 | 0 | -1
COc1cc(/C=N/Nc2ccccc2[N+](=O)[O-])cc(Br)c1O | 0 | -54 | -5 | 9 | x | x
O=C(CNC(=S)N(Cc1ccccc1)Cc1cccs1)NCc1ccco1 | 0 | -4 | 3 | 8 | x | x
COc1ccc(CN2CCN(C3CCN(C(C)C)CC3)C(CCO)C2)c(Cl)c1OC (stereo not drawn) | 0 | 1 | -1 | 9 | x | x
Cc1cc(=O)[nH]c2nnc(SCc3ccccc3Cl)n12 | 0 | -2 | 0 | -2 | x | x
COc1ccc(Nc2cc(-c3cncc(-c4cccs4)c3)nc(C)n2)cc1 | 0 | 2 | 6.0* | 5 | -1 | -11
